This is a sample that favours compounds with a hit; in the whole collection about 3.4% have one here.
MITF inh: MITF inhibitors, primary screen, biochemical, AlphaScreen, human | Microphthalmia-associated transcription factor (Homo sapiens), O75030 | AlphaScreen MITF homodimerization, bead proximity signal | inhibition, % at 2.6 µM | 650,000 compounds, 0.91% hits | AID 1259374, 2018; in the data active = inhibition above about 50%
Target sequence (O75030 whole entry, looked up): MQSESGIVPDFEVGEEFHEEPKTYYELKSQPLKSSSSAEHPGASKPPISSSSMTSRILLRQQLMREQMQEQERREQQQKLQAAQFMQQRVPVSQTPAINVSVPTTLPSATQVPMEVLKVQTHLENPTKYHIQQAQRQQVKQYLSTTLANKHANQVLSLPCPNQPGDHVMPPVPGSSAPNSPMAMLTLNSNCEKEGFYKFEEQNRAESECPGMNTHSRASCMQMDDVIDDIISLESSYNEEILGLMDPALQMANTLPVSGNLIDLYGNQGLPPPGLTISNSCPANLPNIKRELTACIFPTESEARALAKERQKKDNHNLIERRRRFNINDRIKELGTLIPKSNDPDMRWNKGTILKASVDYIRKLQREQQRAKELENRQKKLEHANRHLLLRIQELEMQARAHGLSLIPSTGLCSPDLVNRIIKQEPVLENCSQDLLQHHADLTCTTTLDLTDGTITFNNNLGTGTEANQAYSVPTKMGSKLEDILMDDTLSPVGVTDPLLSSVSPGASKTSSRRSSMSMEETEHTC
GPR151 ag: activators of human GPR151, primary screen, cell-based, PathHunter beta-arrestin, luminescence; 650,000 compounds, 1% hits; PathHunter beta-arrestin GPR151 cells; G-protein coupled receptor 151 (Homo sapiens), Q8TDV0; activation, % at 11.2 µM; in the data active = activation above about 4.9%
FBW7 activator: FBW7 E3 ligase activators, primary screen, biochemical, AlphaScreen, human; normalized activity (activation), % at 26.1 µM; 650,000 compounds, 0.13% hits; AID 1259310, 2017; AlphaScreen FBW7–phospho-cyclin E peptide binding, activator screen; F-box/WD repeat-containing protein 7 (Homo sapiens), Q969H0; in the data active = normalized activity above about 1.9%;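 also: purified mutant Fbw7 with reduced substrate affinity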
TEAD-YAP block: TEAD-YAP interaction inhibition, primary screen, TEAD-YAP interaction inhibitor project, luminescence, HEK-TIYL cells | TEAD-Gal4/YAP UAS-luciferase luminescence | 640,000 compounds, 1.4% hits | AID 1259422, 2018 | inhibition, % at 9.12 µM; in the data active = inhibition above about 32%
GPR151 conf act: GPR151 activators, triplicate retest, confirmation, cell-based, PathHunter beta-arrestin, luminescence; shares compounds with GPR151 ag; GPR151 PathHunter beta-arrestin cells, 90 min; % of EA-reagent control over plate median; activation, % at 11.2 µM; 6,700 tested, under 10 active; AID 1508609, 2020;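 active = mean percent activation across replicates above the confirmation screen cutoff of 4.91%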
GPR119 ag: GPR119 activators in beta-arrestin cells, counter-screen for GPR151 activator project, cell-based, PathHunter beta-arrestin, luminescence, triplicate. shares compounds with GPR151 ag. 6,700 compounds, 0.3% hits. 90 min; 0 = compound-well median, 100 = enzyme-acceptor control. activation, % at 11.2 µM;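 active = mean percent activation in the counterscreen above 29.09%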;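 also: counterscreen on off-target GPR119 to flag nonselective hits from the GPR151 activator screen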
Numbers stand for hits; i = inactive; nt = no result shown; ! = repeats disagree.

SMILES | MITF inh | GPR151 ag | FBW7 activator | TEAD-YAP block | GPR151 conf act | GPR119 ag
Cc1cccc(-c2nc(CS(=O)CC(=O)NC(C)c3ccccc3)c(C)o2)c1 (stereo unspecified) | i | 7.2 | i | i | i | i
COc1cc(Nc2nc(NCCCN3CCCC3=O)c3ncn(CCN4CCCC4=O)c3n2)cc(OC)c1OC | i | 6.5 | i | i | i | i
Cc1cccc(NC(=O)Nc2cnn(-c3cccc(C(=O)Nc4ccnc(C)c4)c3)c2)c1 | i | 6.6 | i | i | i | i
NC(=O)C1CCN(C(=O)C(=O)c2cn(CC(=O)N3CCCCCC3)c3ccccc23)CC1 | i | 6.2 | i | i | i | i
CC(=O)c1cccc(NC(=O)Cc2noc3ccccc23)c1 | i | i | i | i | nt | nt
COc1c(Cl)cc(Cl)cc1C(=O)Nc1ccc(-c2nn3c(C)nnc3s2)cc1 | i | 5.0 | i | i | i | i
CCN(CC)CCNC(C(=O)OCCC(C)C)c1ccccc1 (stereo unspecified) | i | i | i | i | nt | nt
CN1CCN(CCOc2cccc([N+](=O)[O-])c2)CC1 | i | i | i | i | nt | nt
Clc1ccc(-c2nc(NCc3ccco3)c3ccccc3n2)c(Cl)c1 | i | i | i | i | nt | nt
COc1cc(C(=O)N(Cc2nc(-c3ccc(C)cc3)no2)C(C)C)cc(OC)c1OC | i | 8.3 | i | i | i | i
O=C(Nc1ccccc1)NC1c2ccccc2Oc2ccccc21 | i | 6.6 | i | i | i | i
O=C(NCc1ccco1)c1nnc(Cc2cccc(F)c2)o1 | i | i | i | i | nt | nt
Nc1c(C(=O)c2ccc(Br)cc2)sc2[nH]c(=O)c(C(=O)O)cc12 | i | i | i | i | nt | nt
Cc1c(/C=N/O)c2ccccn2c1C(=O)c1ccc(F)cc1 | i | i | i | i | nt | nt
CCOc1ccc(NC(=O)Nc2cccc(OC)c2)c([N+](=O)[O-])c1 | i | 10 | i | i | i | i
O=S(=O)(c1ccc(Cl)c(F)c1)N1CCC(n2nnc3ccccc32)CC1 | i | i | i | i | nt | nt
CN(Cc1ccc2c(c1)CN(C(=O)c1ccsc1)CCO2)Cc1cc(C2CC2)n[nH]1 | i | i | i | i | nt | nt
CN1Cc2cccc(Nc3cc(Nc4cccc5c4C(=O)N(C)C5)c(C(F)(F)F)cn3)c2C1=O | i | i | i | i | nt | nt
CS(=O)(=O)N(CC(=O)Nc1ccccc1-c1ccccc1)c1ccc(Cl)cc1 | i | i | i | i | nt | nt
O=C(NCCc1c[nH]c2ccccc12)C12CC3CC(CC(O)(C3)C1)C2 | i | 7.6 | i | i | i | i
Cc1ccc(NC(=O)CC(C)C)c(C)c1 | i | i | i | i | nt | nt
COc1ccc(-c2noc(CN(C)Cc3ccccc3)n2)c(OC)c1OC | i | i | i | i | nt | nt
CC1CCCC(C)N1C(=O)Cn1c(C(F)(F)F)nc2ccccc21 (stereo unspecified) | i | 12 | i | i | i | i
Nc1cc(=O)[nH]c(SCc2cn3ccccc3n2)n1 | i | 5.4 | i | i | i | i
Cc1nc(Nc2nc(-c3ccccc3)cc(=O)[nH]2)nc2ccccc12 | i | i | i | i | nt | nt
SMILES | MITF inh | GPR151 ag | FBW7 activator | TEAD-YAP block | GPR151 conf act | GPR119 ag
Cc1ccc(/C=N/NC(=O)CCC(=O)NCc2ccccc2)o1 | i | i | i | i | nt | nt
Cc1ccc(NC(=O)C2C3C=CC4(O3)C2C(=O)N(CCC2=CCCCC2)C4C(=O)NC2CCCCC2)cc1Cl (stereo unspecified) | i | 5.8 | i | i | i | i
CN1CCN(CC(=O)c2cccs2)CC1 | i | i | i | i | nt | nt
O=C(N/N=C\c1ccc(F)cc1)c1cccc2cc[nH]c12 | i | i | i | i | nt | nt
CC(NC(=O)c1cc(S(=O)(=O)N2CCc3ccccc32)cn1C)c1ccccc1 (stereo unspecified) | i | i | i | i | nt | nt
CCOC(=O)C1=C(C)NC2=C(C(=O)C(C(=O)OC)C(C)C2)C1c1ccccc1OC(C)C (stereo unspecified) | i | 5.2! | i | i | i | i
COc1ccc(C)cc1S(=O)(=O)NC1CCCCCC1 | i | i | i | i | nt | nt
CCc1cc(=O)oc2cc(OC(=O)c3ccco3)ccc12 | i | 6.8 | i | i | i | i
COc1ccc(Cl)cc1N1C(=O)CSC1c1cccnc1 (stereo unspecified) | i | i | i | i | nt | nt
FC(F)(F)c1ccc(Cn2cnc3c(Nc4ccccc4)nc(Nc4ccccc4)nc32)cc1 | i | 6.2 | i | i | i | i
COCCCC1CCN(Cc2nc(-c3ccccn3)no2)CC1 | i | 6.7 | i | i | i | i
Cc1c(NC(=S)NC(=O)c2oc3ccccc3c2C)cccc1-c1nc2ccccc2s1 | i | 10 | i | i | i | i
O=C(Cc1cn(-c2ccc(Nc3ccccc3)nn2)c2ccccc12)NCc1nc2ccccc2[nH]1 | i | 5.3 | i | i | i | i
O=C1CCCN1CCCNc1nc(Nc2ccccn2)nc2c1ncn2-c1ccccc1 | i | i | i | i | nt | nt
Cc1ccccc1NC(=O)c1ccc(F)c(S(=O)(=O)N(C)Cc2ccccc2)c1 | i | i | i | i | nt | nt
Cc1cc(C)cc(NC(=O)c2cnc3ccc(C)cn3c2=O)c1 | i | i | i | i | nt | nt
CCN(CC)C(=O)CSc1nc2ccsc2c(=O)n1Cc1ccccc1 | i | i | i | i | nt | nt
OC(COc1ccc2ccccc2c1Cl)Cn1ccnc1 (stereo unspecified) | i | 5.0 | i | i | i | i
CC(C)OC(=O)CCC/C=C\C[C@@H]1[C@@H](/C=C/[C@@H](O)CCc2ccccc2)[C@H](O)C[C@@H]1O | i | 5.4 | nt | nt | i | i
CCOc1ccc(/C=C/C(=O)Nc2cc([N+](=O)[O-])ccc2C)cc1OC | i | 6.5 | i | i | i | i
Cn1nccc1Nc1cc(C(=O)NCCOc2ccccc2)c2ccccc2n1 | i | 5.3 | i | i | i | i
CCOC(=O)Cn1cc(/C=C(/C#N)C(=O)Nc2cccc(OCC)c2)c2ccccc21 | i | i | i | i | nt | nt
COc1cccc(-c2nc(SCC(=O)O)c3c(=O)n(C)c(=O)n(C)c3n2)c1 | i | 12 | i | i | i | i

Bioassay records deposited in PubChem BioAssay by The Scripps Research Institute Molecular Screening Center.
